Growth inhibition data for eight compounds are collected here from PubChem BioAssay (NCI).

This test in a line: NCI Yeast Anticancer Drug Screen. Data for the rad14 strain (AID 159).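 Also: 0% = growth of vehicle-treated control cultures.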 Particulars: S. cerevisiae rad14 strain growth inhibition, active compounds read high. As to the method:
Growth inhibition of yeast strains with defined genetic alterations is measured as a screen for potential anti-cancer activity. Selected strains with alterations in DNA damage repair or cell cycle control were exposed to compounds and growth inhibition was measured relative to vehicle treated controls. The strain used in this assay is rad14

About 79,000 compounds went through this panel and 15% of them were active in at least one assay; those are over-represented in the sample as a whole. Unmarked numbers belong to inactive results. Activity calls are given as the source filed them. Rule as the data show it: active = growth inhibition above about 70%; inactive = the rest.

Regarding `COc1ccc(C2CC(C)(N3CCCC3)Oc3cc4c(cc32)OCO4)cc1` (stereo not given), the growth inhibition (at 1.2 µM) is 0%; the growth inhibition (at 3.7 µM) is 0%; the growth inhibition (at 11.0 µM) is -1%; the growth inhibition (at 33.0 µM) is 9%; the growth inhibition (at 100.0 µM) was 67%.
Regarding `OC(Cc1cccc2ccccc12)CN1CCC(c2ccccc2)CC1` (stereo not given), the growth inhibition is, setting by setting: (at 1.2 µM) 71% (active); (at 3.7 µM) 75% (active); (at 11.0 µM) 89% (active); (at 33.0 µM) 97% (active); (at 100.0 µM) 98% (active).
Regarding `O=[N+]([O-])c1ccc(C(c2c[nH]c3ccccc23)c2c[nH]c3ccccc23)cc1`, the growth inhibition by setting is: (at 1.2 µM) 25%; (at 3.7 µM) 98% (active); (at 11.0 µM) 97% (active); (at 33.0 µM) 93% (active); (at 100.0 µM) 84% (active).
Taken in the same sequence, the figures for `O=S(=O)(NC1CCCC(c2ccccc2)C1)c1ccccc1` (stereo not given) were 1%, 2%, 2%, 4% and 96% (active).
`CCCN=Cc1cc(Cc2ccc(O)c(C=NCCC)c2)ccc1O`: the growth inhibition by setting is: (at 1.2 µM) 57%; (at 3.7 µM) 97% (active); (at 11.0 µM) 98% (active); (at 33.0 µM) 99% (active); (at 100.0 µM) 98% (active).
`COc1ccc2nc3cccc([N+](=O)[O-])c3c(NCCCCCC(=O)O)c2c1`: the growth inhibition (at 1.2 µM) is 96% (active); the growth inhibition (at 3.7 µM) is 99% (active); the growth inhibition (at 11.0 µM) is 99% (active); the growth inhibition (at 33.0 µM) was 99% (active); the growth inhibition (at 100.0 µM) is 99% (active).
For `CC1(C)C(O)OC(O)C1(C)C` (stereo not given), the growth inhibition reads like this: (at 1.2 µM) -2%; (at 3.7 µM) -2%; (at 11.0 µM) 0%; (at 33.0 µM) 3%; (at 100.0 µM) 22%.
In the case of `COc1ccc(C(C)c2cc3c(cc2OCC(C)=O)OCO3)cc1` (stereo not given), the growth inhibition reads like this: (at 1.2 µM) -2%; (at 3.7 µM) -3%; (at 11.0 µM) -3%; (at 33.0 µM) 1%; (at 100.0 µM) 38%.
